Results published in PubChem BioAssay (NCATS).
Results filed as inconclusive are left out. Active and inactive are the calls of the source. Calls come from the whole dose curve; as a rule, active = well fitted curve in the direction sought with a large enough effect; inconclusive = small, poorly fitted or top-dose-only effect, or another doubt; inactive = no such curve, though single readings can be large; an effect the other way counts as inactive or inconclusive.

Experiments:
[1] = qHTS of pediatric cancer cell lines to identify multiple opportunities for drug repurposing: Primary screen for BT-37 cells (AID 1347094); note: potency is the fitted concentration of half-maximal effect
Method in brief: (§1)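 Primary screen of approved and investigational compounds on cells in growth media at 37 degrees C, 5% CO2. MIPE set at 11-point and NPC set at 8-point dilutions; viability scored by ATP-based luminescence at 48 hours.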

[2] = qHTS of pediatric cancer cell lines to identify multiple opportunities for drug repurposing: Primary screen for NB-EBc1 cells (AID 1347095); note: potency is the fitted concentration of half-maximal effect
Method in brief: as §1

[3] = qHTS of pediatric cancer cell lines to identify multiple opportunities for drug repurposing: Primary screen for Saos-2 cells (AID 1347097); note: potency is the fitted concentration of half-maximal effect; nearly all actives have a fitted effect of over 40% in size
Method in brief: as §1

[4] = qHTS of pediatric cancer cell lines to identify multiple opportunities for drug repurposing: Primary screen for LAN-5 cells (AID 1347100); note: potency is the fitted concentration of half-maximal effect
Method in brief: (§2)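 Viability after 48 h compound treatment at 37C, 500-1,000 cells/well, read as ATP luminescence with CellTiter-Glo. Primary screens used 11-point (MIPE, 0.78 nM-46 µM) or 8-point (NPC, 0.59 nM-46 µM) final concentrations; follow-up screens used 11-point dilutions.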

[5] = qHTS of pediatric cancer cell lines to identify multiple opportunities for drug repurposing: Primary screen for BT-12 cells (AID 1347101); note: nearly all actives have a fitted effect of over 25% in size; note: potency is the fitted concentration of half-maximal effect
Method in brief: (§3)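 Cells (500-1,000/well) rested 5 h, then received compounds for 48 h; metabolically active cells were measured by CellTiter-Glo luminescence. Final concentrations spanned up to 46 µM (MIPE, 11-point) or 0.59 nM-46 µM (NPC, 8-point) in primary screens, 11-point in follow-ups.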

[6] = qHTS of pediatric cancer cell lines to identify multiple opportunities for drug repurposing: Primary screen for OHS-50 cells (AID 1347103); note: nearly all actives have a fitted effect of over 40% in size; note: potency is the fitted concentration of half-maximal effect
Method in brief: as §3

[7] = qHTS of pediatric cancer cell lines to identify multiple opportunities for drug repurposing: Primary screen for RD cells (AID 1347104); note: nearly all actives have a fitted effect of over 55% in size; note: potency is the fitted concentration of half-maximal effect
Method in brief: as §1

[8] = qHTS of pediatric cancer cell lines to identify multiple opportunities for drug repurposing: Primary screen for MG 63 (6-TG R) cells (AID 1347105); note: nearly all actives have a fitted effect of over 50% in size; note: potency is the fitted concentration of half-maximal effect
Method in brief: as §1

[9] = qHTS of pediatric cancer cell lines to identify multiple opportunities for drug repurposing: Primary screen for Rh41 cells (AID 1347108); note: nearly all actives have a fitted effect of over 70% in size; note: potency is the fitted concentration of half-maximal effect
Method in brief: as §1

[10] = qHTS of pediatric cancer cell lines to identify multiple opportunities for drug repurposing: Primary screen for SK-N-SH cells (AID 1347098); note: nearly all actives have a fitted effect of over 65% in size; note: potency is the fitted concentration of half-maximal effect
Method in brief: as §3

[11] = qHTS of pediatric cancer cell lines to identify multiple opportunities for drug repurposing: Primary screen for NB1643 cells (AID 1347099); note: nearly all actives have a fitted effect of over 50% in size; note: potency is the fitted concentration of half-maximal effect
Method in brief: as §1

[12] = qHTS of pediatric cancer cell lines to identify multiple opportunities for drug repurposing: Primary screen for control Hh wild type fibroblast cells (AID 1347106);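 note: series mostly up to about 46 µM; a drop in luminescence marks cytotoxicity and a rise apparent proliferation; nearly all actives have a fitted effect of over 55% in size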
Method in brief: as §2

[13] = qHTS of pediatric cancer cell lines to identify multiple opportunities for drug repurposing: Primary screen for Rh18 cells (AID 1347102); note: nearly all actives have a fitted effect of over 65% in size
Method in brief: as §2

[14] = qHTS of pediatric cancer cell lines to identify multiple opportunities for drug repurposing: Primary screen for Rh30 cells (AID 1347107); note: series mostly up to about 46 µM; nearly all actives have a fitted effect of over 75% in size
Method in brief: as §2

[15] = qHTS of pediatric cancer cell lines to identify multiple opportunities for drug repurposing: Confirmatory screen for NB1643 cells (AID 1347109); note: potency is the fitted concentration of half-maximal effect; nearly all actives have a fitted effect of over 45% in size
Method in brief: as §2

[16] = qHTS of pediatric cancer cell lines to identify multiple opportunities for drug repurposing: Confirmatory screen for A673 cells (AID 1347110); note: potency is the fitted concentration of half-maximal effect; nearly all actives have a fitted effect of over 65% in size
Method in brief: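 Cells plated at 500-1,000/well were treated five hours later with multi-point dilutions up to 46 µM final. After two days, CellTiter-Glo was added and luminescence read.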

[17] = qHTS of pediatric cancer cell lines to identify multiple opportunities for drug repurposing: Confirmatory screen for SK-N-MC cells (AID 1347111);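 note: potency is the fitted concentration of half-maximal effect; cells exposed to compound for 48 h before the readout; nearly all actives have a fitted effect of over 70% in size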
Method in brief: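 SK-N-MC cells at 500-1,000 cells/well in growth media were pre-incubated 5 h, then exposed to compounds at 11-point dilutions for 48 h at 37 degrees C, 5% CO2. Viability was read as CellTiter-Glo luminescence.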

[18] = qHTS of pediatric cancer cell lines to identify multiple opportunities for drug repurposing: Confirmatory screen for BT-12 cells (AID 1347112); note: potency is the fitted concentration of half-maximal effect; nearly all actives have a fitted effect of over 55% in size
Method in brief: as §2

[19] = qHTS of pediatric cancer cell lines to identify multiple opportunities for drug repurposing: Confirmatory screen for LAN-5 cells (AID 1347113); note: potency is the fitted concentration of half-maximal effect; nearly all actives have a fitted effect of over 65% in size
Method in brief: as §2

Measured: Potency

CC(C)c1cnn2c(NCc3ccccc3)cc(NCCCCCCN)nc12
active: [1] 24300 nM | [2] 20900 nM | [3] 23500 nM | [4] 18700 nM | [5] 27300 nM | [6] 21700 nM | [7] 18700 nM | [8] 5900 nM | [9] 7430 nM

CN(C)CCN1C(=O)c2cccc3cc(N)cc(c23)C1=O
active: [1] 6850 nM | [2] 1870 nM | [10] 21500 nM | [11] 18700 nM | [5] 21700 nM | [6] 24300 nM | [7] 18700 nM

O=C(Nc1nnc(-c2ccco2)o1)c1cc(-c2ccccc2)nc2ccccc12
inactive: [12]
active: [1] 27300 nM | [2] 8330 nM | [10] 30400 nM | [11] 10500 nM | [4] 20900 nM | [6] 30600 nM | [8] 14800 nM

Cn1cc(C=CC(=O)c2cccc(F)c2)cc1C=CC(=O)NO
inactive: [1] | [2] | [5] | [13] | [8] | [12] | [14]
active: [10] 24100 nM | [11] 4690 nM

CC(C)OC(=O)[C@H](C)N[P@](=O)(OC[C@H]1O[C@@H](n2ccc(=O)[nH]c2=O)[C@](C)(F)[C@H]1O)Oc1ccccc1
not listed: [3] | [4] | [13] | [15] | [16] | [17] | [18] | [19]
inactive: all other assays above

CCc1cnn2c(NCc3ccc[n+]([O-])c3)cc(N3CCCC[C@@H]3CCO)nc12
active: [1] 38.5 nM | [2] 18.7 nM | [3] 23.5 nM | [10] 38.3 nM | [5] 43.2 nM | [6] 34.3 nM | [7] 33.2 nM | [9] 74.3 nM
inactive: [14]

CC[C@@]1([C@@H]2O[C@@H]([C@H]3O[C@@](O)(CO)[C@H](C)C[C@H]3C)C[C@H]2C)CC[C@H]([C@]2(C)CC[C@]3(C[C@H](O)[C@@H](C)[C@@H]([C@@H](C)[C@@H](OC)[C@H](C)C(=O)O)O3)O2)O1
active: [1] 150 nM | [2] 182 nM | [3] 6450 nM | [11] 457 nM | [4] 129 nM | [5] 106 nM | [6] 188 nM | [15] 362 nM | [16] 1020 nM | [17] 229 nM | [18] 1150 nM | [19] 362 nM
inactive: [13]

C=CCNc1c(O)cc2c(O)c1C[C@@H](C)C[C@H](OC)[C@@H](O)[C@@H](C)C=C(C)[C@H](OC(N)=O)[C@@H](OC)C=CC=C(C)C(=O)N2
inactive: [14]
active: [1] 217 nM | [2] 1320 nM | [10] 3040 nM | [11] 1480 nM | [4] 1870 nM | [7] 264 nM | [9] 2350 nM
